Reference: PubChem BioAssay (NCI)
About 83,000 compounds went through this panel and 20% of them were active in at least one assay; those are over-represented in the sample as a whole.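 48-hour exposure, single concentration, 96-well plates; percent growth endpoint where 0 means no net growth. Active: below 10.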 Activity calls are given as the source filed them.

Experiments:
Assay in all cases: NCI-60 one-dose screen, 48 h (100 = growth as untreated, 0 = no growth, -100 = all killed)
Settings in all cases: 10 µM unless noted
NCI/ADR-RES ovarian = test system: NCI/ADR-RES ovarian
T-47D breast = test system: T-47D breast
BT-549 breast = test system: BT-549 breast
MDA-MB-435 melanoma = test system: MDA-MB-435 melanoma
SW-620 colon = test system: SW-620 colon
MCF7 breast = test system: MCF7 breast
HCT-116 colon = test system: HCT-116 colon
HCC-2998 colon = test system: HCC-2998 colon
KM12 colon = test system: KM12 colon

Measured: growth

CN1C(=O)C(=Cc2cn(Cc3ccccc3)c3ccccc23)C(=O)N(C)C1=O
inactive: NCI/ADR-RES ovarian 89% | T-47D breast 42.8% | BT-549 breast 88.9% | MDA-MB-435 melanoma 102% | SW-620 colon 79.7% | MCF7 breast 64% | HCT-116 colon 71% | HCC-2998 colon 81.8% | KM12 colon 102%

CC(=O)O[C@H]1CC[C@@]2(C)C(=CC[C@H]3[C@@H]4C[C@@H](N5CC5)[C@H](C(C)=O)[C@@]4(C)CC[C@@H]32)C1
inactive: NCI/ADR-RES ovarian 92.9% | T-47D breast 88.3% | BT-549 breast 100% | MDA-MB-435 melanoma 99.9% | SW-620 colon 89.6% | MCF7 breast 72.8% | HCT-116 colon 85.9% | HCC-2998 colon 106% | KM12 colon 106%

COC1OC(CO)C(O)C(O)[CH]1[Hg][O]C(C)=O (stereo not drawn)
inactive: NCI/ADR-RES ovarian 92.4% | T-47D breast 63.8% | BT-549 breast 103% | MDA-MB-435 melanoma 93.7% | SW-620 colon 89% | MCF7 breast 53.2% | HCT-116 colon 102% | HCC-2998 colon 106% | KM12 colon 94.5%

CCOc1ccc(/C=C/[N+](=O)[O-])cc1
active: HCT-116 colon -31.6%
inactive: NCI/ADR-RES ovarian 100% | T-47D breast 86% | BT-549 breast 80.8% | MDA-MB-435 melanoma 20.1% | SW-620 colon 66.6% | MCF7 breast 28.5% | HCC-2998 colon 23.7% | KM12 colon 70.7%

Cc1cc(N(CCCl)CCCl)ccc1C=Nc1cccnc1
inactive: NCI/ADR-RES ovarian 71.6% | T-47D breast 45.3% | BT-549 breast 86.9% | MDA-MB-435 melanoma 101% | SW-620 colon 85.3% | MCF7 breast 36.5% | HCT-116 colon 77.6% | HCC-2998 colon 90.7% | KM12 colon 102%

C=C1[C@@H](C)[C@H]2[C@H](Cc3ccccc3)NC(=O)[C@]23[C@@H](O)/C=C/[C@@](C)(O)C(=O)[C@@H](C)C/C=C/[C@H]3[C@@H]1O
inactive: NCI/ADR-RES ovarian 94.6% | T-47D breast 48.3% | BT-549 breast 63.1% | MDA-MB-435 melanoma 80.5% | SW-620 colon 41.8% | MCF7 breast 63.8% | HCT-116 colon 50.1% | HCC-2998 colon 62.4% | KM12 colon 81.5%

CCNc1nc(Cl)nc(NCC)n1
inactive: NCI/ADR-RES ovarian 101% | T-47D breast 91% | BT-549 breast 108% | MDA-MB-435 melanoma 94.8% | SW-620 colon 101% | MCF7 breast 98.7% | HCT-116 colon 88.1% | HCC-2998 colon 104% | KM12 colon 106%

Brc1ccc2c(c1)c(-c1nc(-c3c[nH]c4ncccc34)cs1)cn2CCN1CCCCC1
inactive: NCI/ADR-RES ovarian 75.2% | T-47D breast 66.2% | BT-549 breast 89% | MDA-MB-435 melanoma 76.9% | SW-620 colon 58.4% | MCF7 breast 47.1% | HCT-116 colon 51% | HCC-2998 colon 38.9% | KM12 colon 66.2%

C[C@@H]1C[C@@]2(C)[C@@H](CC[C@@H]3[C@@H]2CC[C@]2(C)C(=O)CC[C@@H]32)CC1=O
inactive: NCI/ADR-RES ovarian 102% | T-47D breast 98.9% | BT-549 breast 112% | MDA-MB-435 melanoma 90% | SW-620 colon 99.7% | MCF7 breast 99.9% | HCT-116 colon 69.3% | HCC-2998 colon 109% | KM12 colon 115%

COC(C(=O)[C@@H](O)[C@@H](C)O)[C@@H]1Cc2cc3cc(O[C@H]4C[C@@H](O[C@H]5C[C@@H](O)[C@H](O)C(C)O5)[C@H](O)C(C)O4)c(C)c(O)c3c(O)c2C(=O)[C@H]1O[C@H]1C[C@@H](O[C@H]2C[C@@H](O[C@H]3C[C@@H](O)[C@@H](O)C(C)O3)[C@@H](O)C(C)O2)[C@H](O)C(C)O1 (stereo partly drawn)
inactive: NCI/ADR-RES ovarian 85.5% | SW-620 colon 22.2%
active: T-47D breast -1.75% | BT-549 breast -27.2% | MDA-MB-435 melanoma -37.2% | MCF7 breast 0.0061% | HCT-116 colon 2.29% | HCC-2998 colon -5.17% | KM12 colon 4.05%

CCCC(=O)O[C@@H]1C[C@H]2C[C@@H](O[C@@H]3O[C@@H](C)[C@@H](O)[C@@H](O)[C@H]3OC)C[C@@H](C[C@@H](C)/C=C/C=C\C[C@@H]3O[C@@H](C[C@@H]3C)[C@@H](O)C[C@H]3C[C@@]1(O)C(=O)O3)O2
inactive: NCI/ADR-RES ovarian 67.6% | T-47D breast 17.4% | BT-549 breast 46.9% | MDA-MB-435 melanoma 59.1% | SW-620 colon 87.4% | MCF7 breast 25.7% | HCT-116 colon 56.3% | HCC-2998 colon 59.4% | KM12 colon 65.3%

CC[C@H](C)[C@H](NC(=O)[C@H]1CCCCN1C)C(=O)N(C)[C@H](C[C@@H](OC(C)=O)c1cccc(C(=O)N[C@@H](Cc2ccccc2)C[C@H](C)C(=O)O)n1)C(C)C
active: BT-549 breast -18.7% | MDA-MB-435 melanoma -48.8% | HCT-116 colon -0.292% | KM12 colon -6.52%
inactive: NCI/ADR-RES ovarian 15.6% | T-47D breast 66.8% | SW-620 colon 28.3% | MCF7 breast 14.7% | HCC-2998 colon 17.1%

COC(=O)[C@@H](C)C[C@H](Cc1ccccc1)NC(=O)c1csc([C@@H](C[C@H](C(C)C)N(C)C(=O)[C@@H](NC(=O)[C@H]2CCCN2C)C2CC2)OC(C)=O)n1
inactive: NCI/ADR-RES ovarian 12.4% | T-47D breast 40.9% | SW-620 colon 30.6% | MCF7 breast 21.7% | HCC-2998 colon 14.8%
active: BT-549 breast -9.2% | MDA-MB-435 melanoma -20.6% | HCT-116 colon 1.11% | KM12 colon 1.92%

COC(=O)[C@@H](C)C[C@H](Cc1ccccc1)NC(=O)c1csc([C@@H](C[C@H](C(C)C)N(C)C(=O)[C@@H](NC(=O)[C@H]2CCCCN2C)C(C(F)(F)F)C(F)(F)F)OC(C)=O)n1
inactive: NCI/ADR-RES ovarian 23.8% | T-47D breast 59.7% | SW-620 colon 23.1% | MCF7 breast 12.2% | HCC-2998 colon 19.9%
active: BT-549 breast -21.6% | MDA-MB-435 melanoma -46.1% | HCT-116 colon -10.3% | KM12 colon 7.94%

CC(=O)OC[C@]1(C)C=C2C(=O)[C@](C)(O)C3(CC3)C(C)=C2[C@H]1OC(=O)N(C)CCN(C)C(=O)OC(C)(C)C
active: NCI/ADR-RES ovarian -2.04% | T-47D breast 8.4% | BT-549 breast -32.8% | MDA-MB-435 melanoma -47% | MCF7 breast 2.67% | HCT-116 colon 3.86% | HCC-2998 colon 6.65%
inactive: SW-620 colon 10.4% | KM12 colon 13%

NC(CCl)CCl
active: T-47D breast -100%
inactive: NCI/ADR-RES ovarian 105% | BT-549 breast 107% | MDA-MB-435 melanoma 89.2% | SW-620 colon 102% | MCF7 breast 96.5% | HCT-116 colon 107% | HCC-2998 colon 101% | KM12 colon 99.5%

O=C(CC1(O)C(=O)Nc2ccc(Br)cc21)c1ccc(C(=O)NCC2CCC3(CC2)OOC2(CCCCC2)OO3)cc1 (stereo not drawn)
inactive: NCI/ADR-RES ovarian 64.6% | T-47D breast 14.7% | BT-549 breast 63.6% | MDA-MB-435 melanoma 36.1% | MCF7 breast 32.5% | HCT-116 colon 38.9% | HCC-2998 colon 99.7% | KM12 colon 31.6%
active: SW-620 colon -12.5%

O=C(Nc1ccc(Cl)cc1)Nc1nccs1
active: NCI/ADR-RES ovarian 8.57% | MDA-MB-435 melanoma -49.4%
inactive: T-47D breast 40.1% | BT-549 breast 44.1% | SW-620 colon 26.4% | MCF7 breast 15.2% | HCT-116 colon 41.2% | HCC-2998 colon 69.5% | KM12 colon 34.3%

CC(C)[C@]12O[C@H]1[C@@H]1O[C@]13[C@]1(O[C@H]1C[C@H]1c4c(C(=O)c5ccccc5)oc(OC(=O)c5ccccc5)c4CC[C@@]13C)[C@@H]2O
active: NCI/ADR-RES ovarian 8.83% | T-47D breast 6.53% | BT-549 breast -24.3% | MDA-MB-435 melanoma -87.9% | SW-620 colon -3.73% | HCT-116 colon 5.12% | HCC-2998 colon -15.3% | KM12 colon -15.7%
inactive: MCF7 breast 12.5%

O=NN1CCCc2cccc(O)c21
inactive: NCI/ADR-RES ovarian 32.5% | T-47D breast 77.2% | BT-549 breast 54.2% | MDA-MB-435 melanoma 52.1% | SW-620 colon 44.1% | MCF7 breast 27.2% | HCT-116 colon 21.7% | HCC-2998 colon 55.7% | KM12 colon 68.4%

CC[C@H](C)[C@H](NC(=O)c1nccn1C)C(=O)N(C)[C@H](C[C@@H](OC(C)=O)c1nc(C(=O)N[C@@H](Cc2ccccc2)C[C@H](C)C(=O)OC)cs1)C(C)C
active: BT-549 breast 0.0991% | MDA-MB-435 melanoma -48% | HCT-116 colon 3.27%
inactive: NCI/ADR-RES ovarian 16.5% | T-47D breast 47.9% | SW-620 colon 26.1% | MCF7 breast 17.5% | HCC-2998 colon 31.5% | KM12 colon 11.1%

COc1ccc(/C(C)=C(\c2ccc(OCCN3CCOCC3)cc2)c2ccc(OC(=O)Cc3ccccc3)cc2)cc1
inactive: NCI/ADR-RES ovarian 102% | T-47D breast 65.4% | BT-549 breast 108% | MDA-MB-435 melanoma 107% | SW-620 colon 111% | MCF7 breast 71.7% | HCT-116 colon 104% | HCC-2998 colon 102% | KM12 colon 103%

COc1ccc(/C=C\c2cc(OC)c(OC)c(OC)c2)cc1NC(=O)/C=C/c1cc(OC)c(OC)c(OC)c1
inactive: T-47D breast 30% | BT-549 breast 44% | SW-620 colon 47.6% | MCF7 breast 25.2% | HCT-116 colon 44.6% | HCC-2998 colon 91.2% | KM12 colon 28.6%
active: NCI/ADR-RES ovarian 8.42% | MDA-MB-435 melanoma -53.2%

C[C@@]12CC[C@@H](O)C[C@@H]1CC[C@H]1[C@H]2CC[C@@]2(C)[C@H](c3ccc(=O)oc3)CC[C@@]12O
active: NCI/ADR-RES ovarian -39.6% | T-47D breast -18.1% | BT-549 breast -84.2% | MDA-MB-435 melanoma -81.9% | SW-620 colon -68.3% | MCF7 breast -27% | HCT-116 colon -76% | HCC-2998 colon -50.7% | KM12 colon -87.6%

COc1ccc(/C=C\c2cc(OC)c(OC)c(OC)c2)c(NS(=O)(=O)c2ccc(Cl)cc2)c1O
active: NCI/ADR-RES ovarian -7.04% | MDA-MB-435 melanoma -48% | HCT-116 colon 6.81% | KM12 colon 1.25%
inactive: T-47D breast 84.7% | BT-549 breast 58.2% | SW-620 colon 27% | MCF7 breast 12.7% | HCC-2998 colon 12.7%

CCCCCSC1C2C(=O)C(Br)=CC13CCNc1c(O)c4c5c(c13)=[N+]2CCC=5C=N4 (stereo not drawn)
inactive: NCI/ADR-RES ovarian 29.1% | BT-549 breast 36.1%
active: T-47D breast -48.2% | MDA-MB-435 melanoma -81.1% | SW-620 colon -54.5% | MCF7 breast -54.9% | HCT-116 colon -92.3% | HCC-2998 colon -68.4% | KM12 colon 2.34%

CC(=O)O[C@H](C[C@H](C(C)C)N(C)C(=O)[C@@H](NC(=O)[C@H]1CCCCN1C)C(C)C)c1nc(C(=O)N[C@@H](Cc2ccccc2)C[C@H](C)C(=O)O)c(CCOCc2ccccc2)s1
active: NCI/ADR-RES ovarian 9.71% | BT-549 breast -36.6% | MDA-MB-435 melanoma -49.7% | HCT-116 colon -22.2% | KM12 colon 5.5%
inactive: T-47D breast 62.4% | SW-620 colon 28.3% | MCF7 breast 25.9% | HCC-2998 colon 16.3%
